In PubChem BioAssay (Tox21):
“And” between values parts separate entries of the source, which are not always exact repeats. Equal entries are not always repeated. Results filed as inconclusive are left out. Where a call stands in place of a potency, no number is given. The source made the active and inactive calls. Calls come from the whole dose curve; as a rule, active = well fitted inhibition curve with a large enough effect in the signal ratio in the repeat runs; inconclusive = weak or mixed curves, or effect the other way; inactive = flat fitted curve, though single readings scatter; the % refers to the signal ratio.
Potency is the fitted concentration of half-maximal effect.

Assay: qHTS assay for small molecule disruptors of the mitochondrial membrane potential (AID 720635)
Details: HepG2 mitochondrial membrane potential, Mito-MPS dye ratio; series mostly up to 83.2 µM
Source text: U.S. Tox21 Program National Center for Advancing Translational Sciences [NCATS] NIH Chemical Genomics Center [NCGC] U.S. Environmental Protection Agency [EPA] National Institutes of Environmental Health Sciences [NIEHS] National Toxicology Program [NTP] U.S. Food and Drug Administration [FDA] Tox21 Assay Overview: Mitochondrial membrane potential (MMP), one of the parameters for mitochondrial function, is generated by mitochondrial electron transport chain that creates an electrochemical gradient by a series of redox reactions. This gradient drives the synthesis of ATP, a crucial molecule for various cellular processes. Measuring MMP in living cells is commonly used to assess the effect of chemicals on mitochondrial function. […] The dye accumulates in the mitochondria of healthy cells as aggregates, with red fluorescence. The mitochondrial potential collapses and the dye can no longer accumulate in the mitochondria and remains in the cytoplasm in monomers, with green fluorescence.
Tox21 Assay Protocol Summary: 2,000 HepG2 cells in 5 uL/well were dispensed into black, clear-bottom 1536-well plates using a Multidrop Combi (Thermo Scientific) dispenser. The assay plates were incubated overnight at 37C to allow cells to attach to the wells, followed by the transfer of 23 nL compound or DMSO vehicle by a pin tool (Kalypsys). The plates were incubated for 1 hr at 37C and 5% CO2, followed by the addition of 5 uL of 2X Mito-MPS dye (BD Biosciences) into each well using Flying Reagent Dispenser (Aurora Discovery) and then following 30 min incubation at 37C. Fluorescence intensity (490nm excitation and 535nm emission for monomers; and 540nm excitation and 590nm emissions for aggregates) was measured using an Envision plate reader.
In the case of `CC(C)CCC[C@@H](C)[C@H]1CC[C@H]2[C@@H]3CC[C@@H]4C[C@H](O)CC[C@]4(C)[C@H]3CC[C@]12C`, the Potency was “inactive”. With `Cc1ccc(Cl)c(N)c1Cl` the Potency was “inactive”. With `Nc1nc(NC2CC2)c2ncn([C@@H]3C=C[C@@H](CO)C3)c2n1` the Potency was “inactive”. With `CCC(=O)OC(OP(=O)(CCCCc1ccccc1)CC(=O)N1C[C@H](C2CCCCC2)C[C@H]1C(=O)O)C(C)C` (stereo not given in full) the Potency was “inactive”. With `C[C@H](O)CN(C)C` the Potency was “inactive”. In the case of `CC(C)CCC[C@@H](C)[C@H]1CC[C@H]2[C@@H]3CC=C4C[C@@H](O)CC[C@]4(C)[C@H]3CC[C@]12C`, the Potency was “inactive”. With `CC(CNC(=O)c1cccnc1)NC(=O)c1cccnc1` (stereo not given) the Potency was “inactive”. In the case of `CC(C)NCC1CCc2cc(CO)c([N+](=O)[O-])cc2N1` (stereo not given), the Potency was “inactive”. With `O=C1OC(O)C(C(Cl)Cl)=C1Cl` (stereo not given) the Potency was 63 µM (active). With `C=CCN1C(=O)C(CC(C)C)NC1=S` (stereo not given) the Potency was “inactive”. For `CN=C(N)NCCC[C@H](N)C(=O)O`, the Potency was “inactive”. In the case of `CC(C)c1ncc([N+](=O)[O-])n1C`, the Potency was “inactive”. In the case of `O=c1[nH]c(=O)n([C@H]2C[C@H](O)[C@@H](CO)O2)cc1/C=C/Br`, the Potency was “inactive”. With `CC[N+](CC)(CC)CCC(O)(c1ccccc1)C1CCCCC1` (stereo not given) the Potency was “inactive”. With `NC[C@H]1O[C@H](O[C@H]2[C@H](O)[C@@H](O[C@H]3O[C@H](CO)[C@@H](O)[C@H](N)[C@H]3O)[C@H](N)C[C@@H]2N)[C@H](N)C[C@@H]1O` the Potency was “inactive”. With `CCCCCCCCCCCCCC(=O)OCC(COP(=O)([O-])OCC[N+](C)(C)C)OC(=O)CCCCCCCCCCCCC` (stereo not given) the Potency was “inactive”. For `Cc1onc(-c2c(F)cccc2Cl)c1C(=O)N[C@@H]1C(=O)N2[C@@H]1SC(C)(C)[C@@H]2C(=O)O`, the Potency was “inactive”. With `O=P(O)(O)OP(=O)(O)OP(=O)(O)O` the Potency was “inactive”. With `CCN1\C(=C/C=C/C=C/c2sc3ccccc3[n+]2CC)Sc2ccccc21` the Potency was 33.5 nM (active) and 266 nM (active). With `O=C(O)c1ccc(NC2OC[C@@H](O)[C@H](O)[C@H]2O)cc1` (stereo not given in full) the Potency was “inactive”. In the case of `CC1(C)S[C@@H]2[C@H](N3C(=O)C(c4ccccc4)NC3(C)C)C(=O)N2[C@H]1C(=O)O` (stereo not given in full), the Potency was “inactive”. With `Nc1c(CC(=O)O)cccc1C(=O)c1ccccc1` the Potency was “inactive”. In the case of `O=C(O)CCCC/C=C(\c1ccccc1)c1cccnc1`, the Potency was “inactive”. With `CC1(C)CCC(NC(=O)[C@@H](N)CCC(=O)O)CC1` the Potency was “inactive”. In the case of `C=CCc1cc(S(=O)(=O)c2ccc(O)c(CC=C)c2)ccc1O`, the Potency was 27.3 µM (active). For `CO/N=C(\C(=O)N[C@@H]1C(=O)N2C(C(=O)[O-])=C(C[n+]3cccc4c3CCC4)CS[C@H]12)c1csc(N)n1`, the Potency was “inactive”. With `CCCCCCCCCCCCCCCCCCOCC(COP(=O)([O-])OCC[N+](C)(C)C)OC` (stereo not given) the Potency was “inactive”. In the case of `CCOc1ccc([N+](=O)[O-])cc1`, the Potency was 3.91 µM (active). In the case of `COc1cc2c(cc1OC)[C@@H](Cc1cc(OC)c(OC)c(OC)c1)[N+](C)(CCCOC(=O)CC/C=C/CCC(=O)OCCC[N+]1(C)CCc3cc(OC)c(OC)cc3[C@H]1Cc1cc(OC)c(OC)c(OC)c1)CC2` (stereo not given in full), the Potency was “inactive”. In the case of `O=C1CCC/C=C\CCCCCCCCCC1`, the Potency was 68.6 µM (active). In the case of `C/C(=C(/CCO)SSCC1CCCO1)N(C=O)Cc1cnc(C)nc1N` (stereo not given), the Potency was “inactive”. With `O=C(O)[C@H]1CN(C/C=C/P(=O)(O)O)CCN1` the Potency was “inactive”. With `CC(C)(S)C(=O)N[C@@H](CS)C(=O)O` the Potency was “inactive”. In the case of `CC1CCCC(C)N1NC(=O)c1ccc(Cl)c(S(N)(=O)=O)c1` (stereo not given), the Potency was “inactive”. For `C[N+](C)(C)CCOP(=O)(O)OP(=O)([O-])OC[C@H]1O[C@@H](n2ccc(N)nc2=O)[C@H](O)[C@@H]1O`, the Potency was “inactive”. With `O=C(CCCN1CCN2CCCC2C1)c1ccc(F)cc1` (stereo not given) the Potency was “inactive”. In the case of `CC(C)Cc1ccc([C@H](C)C(=O)O)cc1`, the Potency was “inactive”. In the case of `NC(N)=NCC1COC2(CCCCC2)O1` (stereo not given), the Potency was “inactive”. In the case of `O=C(O)c1cc2cc(Cc3cccnc3)ccc2o1`, the Potency was “inactive”. In the case of `OCCCNc1ccccc1`, the Potency was “inactive”.
